# The entries come from a sample that favours hits as a whole.
# AMA1 RON2 block – AMA1-RON2 (P. falciparum) interaction inhibition. Potency, µM (titrated, usually from 58.2 µM), for the others: at the top dose activity change, negative = inhibition, actives largely listed as inhibitors. AlphaScreen AMA1-biotinylated RON2 peptide binding. hit rate 0.2% among 360,000; active = well fitted inhibition curve with a large enough effect; inconclusive = small, poorly fitted or top-dose-only effect; inactive = no such curve, though single readings can be large or run the other way;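 note: potency is the fitted concentration of half-maximal effect; 0% = vehicle wells and -100% = peptide control; nearly all actives have a fitted effect of over 45% in size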
#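 AMA1 (3D7) with his tag at 25 nM final met compounds first, then biotinylated RON2 peptide at 25 nM; detection used donor plus acceptor beads, 10 µg/mL apiece, read by AlphaScreen after 30 min at room temperature.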
# Shiga toxin inh – blocks Shiga toxin action in Vero cells; AID 2315; inhibition, % at 38.7 µM; Vero cells, Shiga toxin protein synthesis inhibition reporter; hit rate 9.2% among 290,000; in the data active = inhibition mostly above about 28%, no sharp cut-off; inactive = mostly below about 43%; note: 0% is about no effect
# Marburg entry inh – Marburg virus entry inhibition. hit rate 1.8% among 300,000. Potency, µM (titrated, usually from 37.8 µM), inactives show at the top dose activity change, negative = inhibition, actives largely listed as inhibitors. Marburg virus pseudotyped entry inhibition, cell reporter; calls by dose curve; tested in HEK293 cells; note: potency is the fitted concentration of half-maximal effect; % is set by controls: 0 for no effect and ±100 for the full control effect
# CHX counter – counter-screen for Shiga toxin inhibitors: cycloheximide protein synthesis inhibition | AID 2314 | max response, % | hit rate 12% among 300,000 | cell reporter, cycloheximide protein synthesis inhibition counterscreen; in the data active = max response mostly above about 13%, no sharp cut-off; inactive = mostly below about 14%; note: read at 38.3 µM for the half of the compounds with a filed dose; 0% is about no effect
# Lassa entry inh – Lassa virus entry inhibition. Potency, µM (top dose mostly 37.9 µM), for inactives: top-dose activity change, negative = inhibition, hits mostly inhibitors. hit rate 1.2% among 300,000. Lassa virus pseudotype entry inhibition, cell reporter; calls by dose curve; tested in HEK293 cells; note: potency is the fitted concentration of half-maximal effect; % is set by controls: 0 for no effect and ±100 for the full control effect; nearly all actives have a fitted effect of over 50% in size
# An asterisk follows results filed as active; u = inconclusive; x = no result shown; + = active, no number; [ ] = another dose, or the depositor's remark.
SMILES,AMA1 RON2 block,Shiga toxin inh,Marburg entry inh,CHX counter,Lassa entry inh
COc1cc2c(cc1OC)C1C(=O)c3ccc4c(c3OC1CO2)CC(C(C)C)O4 (stereo not given),-23%,x,3.5µM*,x,u
O=C(CC1SC(=Nc2ccccc2)N(Cc2ccccn2)C1=O)Nc1ccc(Br)cc1 (stereo not given),27%,48*,u,20*,-28%
COc1ccc(S(=O)(=O)N2CCC(C(=O)N3CCN(C)CC3)CC2)cc1Cl,-3%,20,-4%[46.1 µM],-5,22%
O=C1Cc2ccccc2N1c1ccccc1,-4%,-7,1%,-2,1%
CCCNC(=O)OC[C@H]1O[C@H](CCO/N=C(\C)CCC(=O)OC[C@H]2O[C@H](C#Cc3ccccc3)C=C[C@@H]2Oc2ccc(C)cc2)C=C[C@@H]1Oc1ccc(OC)cc1,x,x,-29%[14.2 µM],x,x
CC(=O)Nc1sc(N/N=C\c2ccccc2)nc1-c1cccs1,21%,+,11%,31*,20%
O=P(c1ccccc1)(c1ccccc1)c1cc(Br)cc(Br)c1OCCO,4%,-7,13µM*,-6,-4%[46.1 µM]
O=S(=O)(O)c1cccc(N=Nc2c(O)ccc3ccccc23)c1,-25%,-6,x,-2,x
Cc1nc(N)c(S(=O)(=O)c2ccccc2)c(Nc2ccc(Br)cc2)n1,x,x,7%[46.1 µM],x,-7%[46.1 µM]
CN1CCN(c2ccc(CNC(=O)c3cccc4c(-c5ccc(F)c(F)c5)coc34)cc2)CC1,14µM*,x,x,x,x
CC(=O)N(/N=C1/C(=O)Nc2ccccc21)c1ccccc1,-17%,44*,20%[46.1 µM],28*,18%[46.1 µM]
CC(=O)Cc1nsc(Nc2ccc3c(c2)OCCO3)n1,-5%,96*,u,82*,21%
COc1cccc(CN2CC(C(=O)N3CCOCC3)CCC2=O)c1 (stereo not given),2%,66*,x,46*,x
Nc1cc2c(cc1Cl)-c1ccc(Cl)cc1C2,-11%,x,26%,x,u
COc1cc(OC)c(C(=O)O/N=C(\N)c2ccccc2)cc1OC,-1%,48*,x,29*,x
CCOC(=O)N/N=C\C=C\c1ccco1,-12%,-7,20%[46.1 µM],0,u
COc1cccc(NC(=O)NCCc2ccc(Cl)cc2)c1,3%,54,10%[46.1 µM],24*,1%[46.1 µM]
CCC(=O)N1CCc2cc(S(=O)(=O)NCCC(=O)Nc3ccc(C)cc3C)ccc21,x,x,6%[46.1 µM],x,3%[46.1 µM]
CCCNC(=S)N1CCN(c2nc(-c3cccc(OC)c3)cs2)CC1,-11%,11,-30%,13*,-2%
Cc1cc(NC(=O)CS(=O)(=O)c2cn(Cc3cccc(C(F)(F)F)c3)c3ccccc23)no1,10%,x,x,x,x
Cc1cccc(C(=O)O/N=C/c2ccc(Br)cc2)c1,23%,88*,-12%[46.1 µM],44*,-2%
Cc1cccc(-c2nc(N)nc(N)n2)c1,1%,48,5%[46.1 µM],34*,0%
CCC(=Nc1ccccc1OC)C1=C(O)CC(c2ccccc2)CC1=O (stereo not given),-5%,21,5%[46.1 µM],-10,-4%[46.1 µM]
O=C(OCc1nnc(-c2ccccc2)o1)c1ccc(-n2cnnn2)cc1,-9%,x,23%[46.1 µM],x,u
CCc1ccc(Nc2n[n+](-c3ccccc3)c(-c3ccc(OC)c(Br)c3)s2)cc1,42%,33*,x,26*,x
SMILES,AMA1 RON2 block,Shiga toxin inh,Marburg entry inh,CHX counter,Lassa entry inh
ClC(Cl)(c1nnnn1-c1ccccc1)c1nnnn1-c1ccccc1,-19%,-7,u,8,-11%
C=CCS/C(N)=N\N=C\c1c(O)ccc2ccccc12,93%,114*,x,44*,x
O=C1c2ccccc2C(=O)N1CCOc1ccccc1,9%,x,u,x,u
COc1ccc(C(=O)Nc2cc3c(cc2Cl)OCCCO3)cc1,-1%,94*,-10%,45*,u
Cc1cc2nc(-c3cccc(NC(=O)COc4ccc(C(C)C)cc4)c3)oc2cc1C,x,x,u,x,46%[46.1 µM]
Cc1[nH]c2ccccc2c1/C=N\NC(=O)c1ccco1,4%,57*,x,30*,x
CCn1ccnc1CN(C)C(=O)CCc1nnc(CCCc2ccccc2)o1,0%,20,x,10,x
COc1ccc(-c2cc3c(=O)n(CC(=O)NCCCN4CCN(Cc5ccccc5)CC4)ncn3n2)cc1,0%,31,x,28*,x
CN(C)c1ccc(NC(=O)c2ccc3nsnc3c2)cc1,-16%,160*,u,46*,u
CC1=C(C(=O)Nc2ccccc2)C(c2ccncc2)n2nc(SCc3ccccc3F)nc2N1 (stereo not given),x,x,29%[46.1 µM],x,-5%[46.1 µM]
COc1ccc(/C=N/n2c(-c3ccco3)nc3ccccc3c2=O)cc1,1%,45*,2%,28,-5%
Cc1ccc(C(=O)c2coc3ccc(O)c(Cl)c23)cc1,0%,72*,-1%,36*,u
CCOC(=O)c1ccc(NC(=S)NC2CCCC2)cc1,-5%,+,24%,22*,7%
NC(=O)c1ccsc1NC(=O)CSc1ccccc1F,-3%,175,18%,36*,20%
O=C(Nc1ccc2c(c1)OCO2)N1CCN(c2ncccn2)CC1,-1%,83*,u,35*,u
CCOC(=O)c1ccc(NC(=O)CCOc2ccccc2)cc1,4%,22,u,9,2%
Cn1ccnc1SCC(=O)Nc1ccc2c(c1)COC2=O,-3%,52*,24%,14,7%
CN(C)c1ccc(/C=N/NC(=O)c2ccc3nc[nH]c3c2)cc1,-20%,22*,10%[46.1 µM],16*,-17%
CCNC(=O)COC(=O)c1ccc(-c2nc3ccccc3s2)s1,25%,99*,x,34*,x
CCOC(=O)c1ccc(NC(=O)CCc2c(C)n(CC)c3cc(-c4ccccc4OC)nn3c2=O)cc1,x,x,5%[46.1 µM],x,11%[46.1 µM]
O=C(COc1ccccc1Cl)NCCNC(=O)c1ccncc1,-25%,-7,3%[46.1 µM],-5,u
COc1ccc(CCNC(=O)C(=O)NCC2OCCN2S(=O)(=O)c2ccc3c(c2)OCCO3)cc1 (stereo not given),-4%,11,u,34*,u
CCN(C(=O)CSc1nc2ccccc2n1Cc1ccc(F)cc1Cl)c1ccccc1,x,x,x,x,17%[46.1 µM]
CSC1=NC(=O)C2=C3CC(C)(C)OCC3SC2=N1 (stereo not given),x,x,14%[46.1 µM],x,x
O=C(c1cc2ccccc2oc1=O)N1CCN(c2ccc(Cl)cc2)CC1,x,x,9%[46.1 µM],x,6%[46.1 µM]
CCOC(=O)N/N=C/c1ccccc1OCc1ccc(Cl)cc1,-1%[11.6 µM],50*,u,34*,-9%
COC(=O)N[C@@H](c1ccc(Cl)cc1)C(C(C)=O)C(=O)OC (stereo not given in full),x,x,13%[14.2 µM],x,x
Cc1ccc(N2C(=O)NC(=O)/C(=C/c3cnc(-c4ccccc4)nc3)C2=O)cc1C,16%,15,14%,-3,17%
